# In PubChem BioAssay (NCATS):
# Records with an inconclusive call do not appear. Values without a mark were called inactive. Activity calls are given as the source filed them. Calls follow the shape of the dose curve; as a rule, active = well fitted activation curve with a large enough effect; inconclusive = small, poorly fitted or top-dose-only effect; inactive = no such curve, though single readings can be large or run the other way.
# Experiment: Validation screen for small molecules that induce genotoxicity in human embryonic kidney (HEK293T) cells expressing luciferase-tagged ELG1 (AID 493106); as to activity change, positive = ELG1 induction: 0% is about no effect
# Details: luminescence; series mostly up to 46.1 µM; activity change, positive = ELG1 induction: at the top concentration
# From the text: NIH Molecular Libraries Probe Production Network [MLPCN]
# NIH Chemical Genomics Center [NCGC]
# Assay Provider: Kyungjae Myung, NHGRI, NIH
# Keywords: MLPCN, qHTS, NCGC, genotoxicity, cancer
# Cancer cells divide rapidly compared to normal cells in the body. During cell division, cancer cells need to duplicate their genome by DNA replication. The failure of genome duplication leads to cancer cells' death. Therefore, inhibitors of DNA replication could specifically kill cancer cells. Based on this concept, many chemotherapeutic agents were developed and have been used to treat cancer patients. However, there are a limited number of agents available in the clinical setting, and some of those that do exist have low efficacy and severe side effects. Therefore, if we can find the compounds that effectively block DNA replication either by directly damaging DNA or by inhibiting other cellular mechanisms, the options for cancer treatment will be broadened. With this in mind, we developed a quantitative high-throughput ELG1-luciferase reporter gene assay. Since the level of human ELG1 protein is enhanced in response to genetic stresses, increases in luciferase activity can be used to identify compounds that cause genetic stress.
# For genotoxicity screening, 2,000 cells in 5 uL/well were dispensed into white, solid-bottom 1536-well plates using a solenoid-based dispenser. Following transfer of 23 nL compound or DMSO vehicle by a pin tool, the plates were incubated 16 hr at 37 °C and 5% CO2. 5 ul ONE-Glo (Promega) was then added to each plate and following a 30 min incubation at room temperature, luciferase activity was quantified on a ViewLux CCD-based plate reader.
# Potency is read from the fitted curve at half-maximal effect.
SMILES,"activity change, positive = ELG1 induction [%]",Potency
COc1cc(CC(=O)O)ccc1O,-2.62,
Nc1nc2[nH]c(=O)cnc2c(=O)[nH]1,1.14,
CC(N)(C(=O)O)c1ccc(C(=O)O)cc1 (stereo not given),-6.14,
CCCCCCCCCC[Si](C)(C)CCC(=O)NC(Cc1ccc(C)cc1)c1ccccc1 (stereo not given),-1.75,
C=CCn1c(=O)c2c(nc(-c3ccc(S(=O)(=O)O)cc3)n2C)n(C)c1=O,-7.67,
CC1CNCCN1S(=O)(=O)c1cccc2cnccc12 (stereo not given),-15,
O=c1onc2n1-c1cc(Br)ccc1OC2,0,
O=[N+]([O-])c1cccc2c(Br)[nH]nc12,-2.02,
N=C(N)c1ccc(OCCCCCOc2ccc(C(=N)N)cc2)cc1 (tested in a mixture with another compound),-20,
COc1ccccc1N1CCN(CCCCN2C(=O)c3ccccc3C2=O)CC1,-4.91,
Oc1cc2c(cc1O)C(c1ccccc1)CNCC2 (stereo not given),-9,
COc1cc(/C=C(\C#N)C(=O)Nc2nnc(C(F)(F)F)s2)ccc1OCc1ccc(C(F)(F)F)cc1C(F)(F)F,-10,
CCN1C(=O)C=CC1=O,-0.271,
CCCCCCCCCCC(C)(C)C(=O)Nc1c(OC)cc(OC)cc1OC,-8.67,
N[C@@H](Cc1c[nH]c2ccccc12)C(=O)O,0.752,
O=C1Cc2c([nH]c3ccc(Br)cc23)-c2ccccc2N1,,411 nM (active)
NCC(O)C1CCCCCCC1 (stereo not given),-8.28,
O=C(O)C1=CC(=C(c2ccc(O)c(C(=O)O)c2)c2ccc(O)c(C(=O)O)c2)C=CC1=O,-6.32,
CC(N)=O,-7.85,
CC[N+](CC)(CC)CC(=O)Nc1c(C)cccc1C,-4.66,

SMILES,"activity change, positive = ELG1 induction [%]",Potency
c1ccc(C2CN3CCSC3=N2)cc1 (stereo not given),-3.88,
CC(=O)C(C)=O,-3.07,
Nn1nnc2ccccc21,-4.06,
O=c1oc(Cl)c(Cl)c2ccccc12,13.4,
N[C@H](C(=O)O)c1cc(O)cc(O)c1,-7.73,
CC(C)C[C@H](NC(=O)[C@H](O)[C@H](N)Cc1ccccc1)C(=O)O,-5.87,
N#Cc1cc([N+](=O)[O-])c2sc(C(N)=O)[n+]([O-])c2c1,-11.5,
CCN(c1nc(N)c(C(=O)N=C(N)N)nc1Cl)C(C)C,-13.9,
CCCn1c(=O)c2[nH]c(-c3ccc(S(=O)(=O)O)cc3)nc2n(CCC)c1=O,-6.68,
CCCCC[C@H](CC(=O)NO)C(=O)N[C@H](C(=O)N1CCC[C@H]1CO)C(C)C,-19.8,
CN1CCN(c2nc3cc(C(F)(F)F)ccc3n3cccc23)CC1,-11.3,
Cc1nc(N=Nc2cc(S(=O)(=O)O)c3cc([N+](=O)[O-])cc(S(=O)(=O)O)c3c2)c(COP(=O)(O)O)c(C=O)c1O,-3.07,
Cc1nc(N=Nc2ccc(S(=O)(=O)O)cc2S(=O)(=O)O)c(COP(=O)(O)O)c(C=O)c1O,-0.361,
O=C(O)C1CCCNC1 (stereo not given),1.96,
NCCC1CCCC(CCN)N1 (stereo not given),-3.76,
CCSC(=N)N,-1.62,
COC(=O)C1=C(C)NC(C)=C([N+](=O)[O-])C1c1ccccc1C(F)(F)F (stereo not given),-10.6,
CN(C)CCC(c1ccc(Br)cc1)c1ccccn1 (stereo not given),-2.5,
C=C1C(=O)O[C@@H]2[C@H]3O[C@]3(C)CCC=C(C)CC[C@@H]12,5.48,
NCC(O)c1ccc(O)c(O)c1 (stereo not given),4.39,
